Among the test systems are SK-MEL-2 melanoma; EKVX NSCLC; SN12C renal; UO-31 renal; TK-10 renal; ACHN renal; CAKI-1 renal; A498 renal; CCRF-CEM leukemia; MOLT-4 leukemia.
Holding throughout (experiment): NCI-60 one-dose screen, 48 h (100 = growth as untreated, 0 = no growth, -100 = all killed)
Holding throughout (settings): 10 µM unless noted

About 83,000 compounds went through this panel and 20% of them were active in at least one assay; those are over-represented in the sample as a whole.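 Activity criterion: percent growth below 10, measured after cells in 96-well plates were exposed to a single compound concentration for 48 hours.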 Unmarked numbers belong to inactive results. Calls of active or inactive are those of the source.

Turning to `Cc1cc(C)cc(NC(=O)Cn2cc(COn3nnc4ccccc43)nn2)c1`, the growth in the experiment on SK-MEL-2 melanoma was 105%; with EKVX NSCLC, 102%; with SN12C renal it was 97.3%; in the experiment on UO-31 renal, 92.5%; in the experiment on TK-10 renal, 100%; in the experiment with ACHN renal, 100%. Further, the growth with CAKI-1 renal is 97.4%; in the experiment with A498 renal, 118%; in the experiment with CCRF-CEM leukemia, 105%; with MOLT-4 leukemia it was 100%.
Consider `CN1CCN(c2ccc3c(c2)nc(NNC(=O)c2ncccn2)c2cccn23)CC1`, for which the growth in the experiment with SK-MEL-2 melanoma is -7.45% (active); with EKVX NSCLC, -73.2% (active); in the experiment with SN12C renal it was 6.25% (active); with UO-31 renal, 1.76% (active); in the experiment on TK-10 renal, -87.5% (active); in the experiment with ACHN renal it was -83.7% (active). Moreover, the growth in the experiment with CAKI-1 renal is -80.9% (active); with A498 renal, -95% (active); with CCRF-CEM leukemia, 7.34% (active).
Take `CC1(c2cc3cc(Br)ccc3oc2=O)NC(=O)c2c(/C=C/C(=O)OC3CC4CCC3(C)C4(C)C)cccc2N1` (configuration not stated): the growth was 92.7% in the experiment on SK-MEL-2 melanoma; 62.1% with EKVX NSCLC; 75.5% in the experiment on SN12C renal; 59.8% with UO-31 renal; 104% in the experiment on TK-10 renal; 76.6% in the experiment on ACHN renal. The growth was 78.2% in the experiment with CAKI-1 renal, 142% in the experiment on A498 renal, 82.2% with CCRF-CEM leukemia and 47% in the experiment on MOLT-4 leukemia.
`C[C@H]1CN(C(=O)c2ccc3c(NNC(=O)c4ccncn4)nc4cc(F)c(F)cc4n23)CCN1`: the growth in the experiment on SK-MEL-2 melanoma was 53.4%; in the experiment on EKVX NSCLC, 15.7%; in the experiment on SN12C renal, 24.1%; with UO-31 renal, 13.6%; in the experiment with TK-10 renal, 36.8%; in the experiment on ACHN renal it was 8.98% (active). Besides, the growth with CAKI-1 renal is 15.2%; with A498 renal, 50.3%; with CCRF-CEM leukemia it was 10.9%.
Regarding `COc1cc2c(c(OC)c1OC)C(=O)CC(c1cccc(NC(=O)c3cc(NC(=O)[C@H](C)N)ccc3Cl)c1)O2` (some centres not stated), the growth in the experiment on SK-MEL-2 melanoma was 33.5%; in the experiment on EKVX NSCLC, 48.4%; in the experiment on SN12C renal it was 51.8%; in the experiment on UO-31 renal, 46.4%; in the experiment with TK-10 renal, 101%; with ACHN renal, 50.4%. Besides, the growth in the experiment on CAKI-1 renal is 51.5%; in the experiment on A498 renal it was 80.7%; in the experiment with CCRF-CEM leukemia it was 12.4%; in the experiment on MOLT-4 leukemia, 8.42% (active).
Take `COc1ccccc1/C=C/C(=O)c1ccc(OC)c(S(N)(=O)=O)c1`: the growth in the experiment on SK-MEL-2 melanoma is 78.4%; in the experiment with EKVX NSCLC, 23.2%; with SN12C renal, 15.5%; in the experiment on UO-31 renal it was 24.7%; in the experiment on TK-10 renal, 41.5%; with ACHN renal it was 21.4%. In addition, the growth in the experiment on CAKI-1 renal is 20.9%; in the experiment on A498 renal it was 105%; in the experiment on CCRF-CEM leukemia, 6.32% (active).
`O=C(NN1C(=O)/C(=C/C=C/c2ccc([N+](=O)[O-])o2)SC1=S)c1cccc(O)c1`: the growth in the experiment on SK-MEL-2 melanoma was -88.2% (active); in the experiment on EKVX NSCLC, -96.8% (active); in the experiment on SN12C renal, -99.8% (active); with UO-31 renal it was -98.6% (active); in the experiment with TK-10 renal it was -96.3% (active); with ACHN renal, -100% (active). The growth is -100% (active) in the experiment on CAKI-1 renal, 2.42% (active) in the experiment with A498 renal, 0.334% (active) in the experiment on CCRF-CEM leukemia and 2.92% (active) with MOLT-4 leukemia.
As to `CN(C)c1nc(NCCNS(=O)(=O)c2ccc(C(=O)/C=C/c3ccc(C(F)(F)F)cc3)cc2)nc(Nc2ccc(F)cc2)n1`, the growth was -7.74% (active) in the experiment on SK-MEL-2 melanoma; 13.6% in the experiment with EKVX NSCLC; -99.1% (active) with SN12C renal; 25.5% in the experiment with UO-31 renal; 26.2% in the experiment with TK-10 renal; 1.99% (active) in the experiment on ACHN renal. Besides, the growth was 4.56% (active) in the experiment with CAKI-1 renal, 49.6% in the experiment on A498 renal, 10.1% in the experiment with CCRF-CEM leukemia and 0.0408% (active) in the experiment with MOLT-4 leukemia.
Turning to `C=C1CC[C@@H]2[C@]3(C)COC(c4cn[nH]c4-c4ccc(F)cc4)O[C@@H]3CC[C@@]2(C)[C@@H]1C/C=C1/C(=O)OCC1O` (some centres not stated), the growth is -39% (active) with SK-MEL-2 melanoma; -6.56% (active) in the experiment on EKVX NSCLC; -51.4% (active) in the experiment with SN12C renal; -80.4% (active) with UO-31 renal; -19.1% (active) in the experiment on TK-10 renal; -80.3% (active) in the experiment with ACHN renal. For the same compound, the growth in the experiment on CAKI-1 renal was 1.51% (active); with A498 renal it was 146%; in the experiment with CCRF-CEM leukemia, -3.97% (active); in the experiment on MOLT-4 leukemia, 1.15% (active).
In the case of `C[C@H](Nc1nc(NCCc2ccccc2)nc2ccccc12)c1ccccc1`, the growth in the experiment on SK-MEL-2 melanoma was -92% (active); with EKVX NSCLC it was -86.2% (active); in the experiment with SN12C renal it was -94.6% (active); in the experiment with UO-31 renal it was -95.9% (active); in the experiment on TK-10 renal, -93.6% (active); in the experiment with ACHN renal it was -97.2% (active). Besides, the growth in the experiment with CAKI-1 renal is -85.9% (active); with A498 renal, -69.5% (active); with CCRF-CEM leukemia, -16.3% (active); in the experiment with MOLT-4 leukemia, -60.3% (active).
`C#C[C@]1(O)CC[C@H]2[C@@H]3CC=C4c5sc(-c6ccc([N+](=O)[O-])cc6)nc5CC[C@]4(C)[C@H]3CC[C@@]21C`: the growth is -42.8% (active) in the experiment with SK-MEL-2 melanoma; -61.6% (active) in the experiment on EKVX NSCLC; 57% with SN12C renal; -44.8% (active) in the experiment with UO-31 renal; 52% in the experiment on TK-10 renal; 3.11% (active) with ACHN renal. Also, the growth was 23.1% in the experiment on CAKI-1 renal, 6.18% (active) with A498 renal, 9.17% (active) in the experiment on CCRF-CEM leukemia and 10% with MOLT-4 leukemia.
Consider `Cn1cc(-c2cc3nc(-c4cn(C)c5ncccc45)cc(N)n3n2)c2ccccc21`, for which the growth with SK-MEL-2 melanoma was 15.2%; with EKVX NSCLC, 43.7%; in the experiment with SN12C renal it was -38.2% (active); with UO-31 renal, 8.84% (active); with TK-10 renal it was 80.3%; with ACHN renal, -73.3% (active). The growth in the experiment with CAKI-1 renal is -23.2% (active); in the experiment with A498 renal it was -2.42% (active); in the experiment with CCRF-CEM leukemia, 0.438% (active); in the experiment with MOLT-4 leukemia, -21.3% (active).
Take `CCOC(=O)C1=C(N)N(c2ccccc2)C2=C(C(=O)CC(C)(C)C2)C1c1ccc(N2CCOCC2)cc1` (configuration not stated): the growth with SK-MEL-2 melanoma was 97.4%; in the experiment on EKVX NSCLC it was 95.4%; with SN12C renal it was 95.7%; in the experiment on UO-31 renal, 90.3%; with TK-10 renal, 108%; with ACHN renal, 96.7%. The growth was 82.1% with CAKI-1 renal, 110% with A498 renal, 105% in the experiment with CCRF-CEM leukemia and 99.2% in the experiment on MOLT-4 leukemia.

These data come from PubChem BioAssay (NCI).
